Assay outcomes as filed in PubChem.
Sampled rows, rich in hits. Any-hit rate of the full collection: about 7.9%.
HCMV inh: blocks human cytomegalovirus replication; activity change, negative = inhibition, % at 57.5 µM; HFF cells, HCMV-luciferase reporter, 72 h; stronger effect = lower value; hit rate 4.5% among 410,000; in the data active = activity change below about -60%; inconclusive = no clear call, values can overlap the other calls; inactive = above about -39%
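Cell-based, HFFs, 1000 cells/well, 16 h 37C; cpds in DMSO + HCMV-luc, MOI 1 PFU/cell; 72 h 37C; OneGlo luminescence after 5 min RT; norm. to buffer vs Salinomycin 10uM.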
Lassa entry inh: inhibitors of Lassa virus binding or cell entry | Lassa virus pseudotype entry inhibition, cell reporter | Potency, µM (top dose mostly 37.9 µM), for the others: top-dose activity change, negative = inhibition, usual class: inhibitors | hit rate 1.2% among 300,000; calls by dose curve; tested in HEK293 cells; note: potency is the fitted concentration of half-maximal effect; nearly all actives have a fitted effect of over 50% in size
HCV inh: HCV inhibition; hit rate 3.4% among 340,000; Huh7.5.1 HCVcc-Cre infection, luciferase reporter, 44 h; AID 651820; Potency, µM (highest dose often 41.8 µM), for the others: at the highest dose activity change, negative = inhibition, hits mostly inhibitors; active = well fitted inhibition curve with a large enough effect; inconclusive = small, poorly fitted or top-dose-only effect, or another doubt; inactive = no such curve, though single readings can be large or run the other way; note: potency is the fitted concentration of half-maximal effect
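HCVcc-Cre virus at an moi near 0.5 was added right after compound to cells cultured 4 h from seeding (1,000 cells/well). Luciferase activity was determined 44 h later, 15 min after substrate addition at RT.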
FMDV inh: blocks foot and mouth disease virus; hit rate 1.2% among 410,000; FMDV antiviral cell-based qHTS; Potency, µM (series often up to 57.9 µM), without a hit: top-dose activity change, negative = inhibition, hits mostly inhibitors; calls by dose curve; tested in HEK293T cells; note: read-out not given here; potency is the fitted concentration of half-maximal effect; nearly all actives have a fitted effect of over 45% in size
MARV entry inh: blocks Marburg virus binding to or entry into cells; hit rate 1.8% among 300,000; Potency, µM (top dose mostly 37.8 µM), for the others: top-dose activity change, negative = inhibition, hits mostly inhibitors; Marburg virus pseudotyped entry inhibition, cell reporter; calls by dose curve; tested in HEK293 cells; note: potency is the fitted concentration of half-maximal effect
Numbers without * were called inactive; ? = inconclusive; · = no result shown; [ ] = remark or other dose. % is set by controls: 0 for no effect and ±100 for the full control effect.

SMILES	HCMV inh	Lassa entry inh	HCV inh	FMDV inh	MARV entry inh
COc1ccc(-c2cc(C(F)(F)F)n3ncc(C(=O)N(C)Cc4ccccc4)c3n2)cc1	-26.4	?	?	?	?
CC(C)c1ccc(NC(=O)C2(C)Cc3c(-c4ccc(C(N)=O)cc4)ccnc3O2)cc1 (stereo not given)	-26.1	·	·	-28.7%	·
O=C(CSc1nc2nc(-c3cccs3)cc(C(F)(F)F)c2c(=O)[nH]1)Nc1ccc(F)c(F)c1	-97.1*	?	?	?	?
N#C/C(=C/c1ccc(N2CCCCC2)o1)C(=O)Nc1ccc2ccccc2c1	?	11.3%	10µM*	-2.7%	?
O=C(c1ccc2c(c1)OCO2)N1CC(=O)N2[C@H](C1)[C@@H](c1ccc(Br)cc1)[C@@H]2CO	-4.3	·	·	·	·
Cc1ccc(C(=O)Nc2cccc(S(=O)(=O)N3CCCCC3)c2)cc1[N+](=O)[O-]	-34.1	·	7.08µM*	?	·
CCOc1ccc(N2CC(C(=O)Nc3ccc(F)cc3F)CC2=O)cc1 (stereo not given)	-101.6*	-2.6%	8.6%	46.9%	?
CCCOc1ccc(/C=C2\SC(N)=NC2=O)cc1OC	184.6	·	-7.8%	20.8%	·
Cc1cc(Cl)ccc1OC(C)C(=O)N1CCCN(C(=O)C(C)Oc2ccc(Cl)cc2C)CC1 (stereo not given)	?	?	?	28.2µM*	?
COc1ccc(/C=C/C(=O)NCCc2ccc(OC)c(OC)c2)cc1	-16.3	29.2%	-1.5%	?	2.7%
CCOc1ccc(OCCC(=O)OCC(=O)Nc2cccc(S(=O)(=O)N3CCCCC3)c2)cc1	-19.0	·	?	-12.7%	·
NCC(O)COCCC12CC3CC(CC(C3)C1)C2 (stereo not given)	-11.4	9.7%	10.5%	-11.4%	-24.4%[46.1 µM]
CSc1cccc(NS(=O)(=O)c2cn(C)cn2)c1	?	·	-19.0%	4.0%	·
COc1ccc(OC)c(-c2nnc3n2N=C(c2ccc(OC)c(OCC4CC4)c2)CS3)c1	·	·	·	31.6µM*	·
CC(C)(C)c1ccc(NC(=O)N2CCN(c3ccc([N+](=O)[O-])cn3)CC2)cc1	-93.8*	?	?	22.4µM*	7.5%[14.2 µM]
COc1cc(CN2CCC3(CCC(CNC(=O)c4cc(C)nn4C)O3)CC2)ccc1F (stereo not given)	·	·	·	3.5%	·
COc1ccc(NC(=O)Cn2c(=O)n(CCc3ccccc3)c(=O)c3ccccc32)cc1	25.7	3.8%[46.1 µM]	·	13.7%	-1.8%[46.1 µM]
Cc1ccc(N(C(=O)c2csnn2)C(C(=O)NC2CCCCC2)c2ccncc2)cc1 (stereo not given)	-64.2*	?	-2.6%	-0.6%	?
COc1ccc(C2=Nn3c(nnc3-c3ccccc3Cl)SC2)cc1OCC1CC1	-66.1*	·	·	-15.2%	·
C#CCn1cc2c(c1-c1ccccc1)c(=O)n(C)c(=O)n2C	-15.8	·	·	?	·
CC(=O)Nc1cccc(NC(=O)CSc2ncc(-c3ccc(Cl)cc3)n2Cc2ccco2)c1	-34.7	?	10µM*	14.1µM*	?
C=CCN(C(=O)c1cccc(S(=O)(=O)N2CCN(C)CC2)c1)c1nc(-c2ccccc2)cs1	-36.0	?	25.1µM*	?	?
CN1C2CCC1CC(NC(=O)c1cc(S(=O)(=O)N(C)C)c(Cl)cc1Cl)C2 (stereo not given)	27.2	·	-10.2%	-0.3%	·
CC(=O)Nc1ccc(-c2csc(Nc3cccc(C)n3)n2)cc1	7.0	?	12.6µM*	27.4%	-15.1%
COc1ccc(-c2cc3ccccc3[nH]2)cc1	-1.0	12.8%	-21.5%	37.6%	10.7%[46.1 µM]
SMILES	HCMV inh	Lassa entry inh	HCV inh	FMDV inh	MARV entry inh
Cc1cccc(NC(=O)Cn2cc(C(=O)c3ccccc3)c3ccccc32)c1	-79.6*	?	·	-21.4%	?
CSc1nc(N)c2ncn([C@@H]3O[C@H](COP(=O)(O)OP(=O)(O)O)C(O)[C@H]3O)c2n1 (stereo not given in full)	·	23.6%	·	·	8.3%
CCCOc1ccc(N/C=C/C(=O)c2cc(OC)c(OC)c(OC)c2)cc1	62.9	·	?	-20.5%	·
O=C(COC(=O)/C=C/c1ccc(Cl)cc1Cl)Nc1cccc(S(=O)(=O)NC2=NCCC2)c1	-69.5*	·	·	-0.1%	·
COc1ccc(-c2oc3ccc(N4CCOCC4)cc3c2C#CC2(O)CCCCC2)cc1	4.8	·	10µM*	15.2%	·
C=C1Cc2c(Cl)cc3[nH]c4c5c3c2[C@@]2(O)[C@@H]1C[C@@H]2C(C)(C)O[C@H]5[C@@H]1CC[C@@]2(O)[C@@]35O[C@@H]3[C@@H](O)[C@@H](C(=O)O)O[C@H]5CC[C@]2(C)[C@@]41C	·	·	·	-5.7%	·
Cc1nc(C)c(-c2ccc(SCc3ccc(Cl)cc3)nn2)s1	-26.6	·	?	-8.5%	·
COCCCNC(=O)COc1cc2c(c3oc(=O)c(C)c(C)c13)CCC(C)(C)O2	?	-14.6%[46.1 µM]	-28.3%	-10.1%	26.5%[46.1 µM]
C=C(C)c1cccc(C(C)(C)NC(=O)Nc2ccc(OC)nc2)c1	?	?	?	-17.7%	23.0%[46.1 µM]
COc1ccc(N(C)S(=O)(=O)c2cccc(C(=O)Nc3cc(OC)ccc3OC)c2)cc1	-22.6	?	10µM*	?	?
O=C(COc1ccc(C(=S)N2CCOCC2)cc1)Nc1ccccc1C(F)(F)F	-87.1*	·	?	-20.3%	7.3%[46.1 µM]
CCCCCSc1nnc2c(n1)OC(CC)Nc1ccc(Br)cc1-2 (stereo not given)	-19.4	29.4%[46.1 µM]	·	-27.4%	17.9%[46.1 µM]
CC(C)C(=O)OC/C(O)=C(\C#N)c1nc2ccccc2[nH]1	-65.0*	-0.1%[46.1 µM]	1.5%	5.9%	-19.8%[46.1 µM]
COc1cccc(-c2nnc3n(Cc4ccc(C)cc4)c(=O)c4ccccc4n23)c1O	-8.0	-1.8%[46.1 µM]	·	-22.1%	26.9%[46.1 µM]
COc1ccc(C2c3c(-c4ccc(F)cc4)n[nH]c3C(=O)N2c2ccccc2)cc1OC (stereo not given)	-9.2	?	·	?	-20.8%[46.1 µM]
CCOc1cccc(CN2CCC(n3cc(C(=O)N4CCCCC4)nn3)CC2)c1O	·	·	·	-6.4%	·
O=S1(=O)c2ccc(Br)cc2N2CCC[C@H]2CN1Cc1ccccc1	-35.4	·	?	-21.9%	·
COc1ccc(CCNC(=O)c2cc(-c3ccc(C)cc3)nc3n[nH]c(-c4ccc(F)cc4)c23)cc1OC	-21.4	28.5%[46.1 µM]	·	-8.8%	·
O=S(=O)(N[C@H](CO)Cc1ccccc1)c1ccc(Br)cc1F	-5.0	·	?	11.4%	·
c1ccc(COc2ccc(Oc3nc(N4CCCCC4)nc(N4CCOCC4)n3)nn2)cc1	19.4	5.8µM*	3.6%	-19.9%	?
CCCCOC(=O)c1ccc(NC(=S)NC(=O)c2ccco2)cc1	-5.5	15.8µM*	25.7%	-9.1%	?
O=C(Nc1ccccc1)c1ccc2c(c1)CCN2S(=O)(=O)c1ccccc1	9.7	·	?	6.7%	·
CCNc1nc2c(c(=O)n(C)c(=O)n2C)n1CC(O)COc1ccccc1 (stereo not given)	-7.4	7.7%[46.1 µM]	·	22.4µM*	21.8%[46.1 µM]
O=C(NCc1ccc(Cl)cc1)c1cccc(S(=O)(=O)N2CCCC2)c1	-39.5	·	5.1%	14.5%	·
COc1ccc2[nH]cc(CCCN3C(=O)c4ccccc4C3=O)c2c1	-36.1	11.2µM*	-23.7%	-19.3%	?
Cc1ccc(S(=O)(=O)Nc2ccc3c(c2)C(=O)N([C@H](C)CO)C[C@H](C)[C@@H](CN(C)C(=O)NC2CCCCC2)OCCCC[C@@H](C)O3)cc1	-63.1*	·	·	-29.5%	·
Cc1ccc(-c2cc(=O)c3cc(F)ccc3[nH]2)cc1	-0.4	14.8%	-5.8%	35.3%	-21.6%
Cc1ccccc1-n1nc(CO)c(C(=O)NCC(c2ccccc2)c2ccccc2)n1	-86.3*	?	·	12.6µM*	-27.6%[46.1 µM]
COc1cc(/C=N/N=C2/NC(=O)C(c3ccccc3)S2)ccc1O (stereo not given)	-64.9*	4.47µM*	8.2%	29.1%	14.9%
